Screens (PubChem)
This is a sample that favours compounds with a hit; in the whole collection about 4.3% have one here.
DRD3 antagonist: blocks the human D3 dopamine receptor | actives 2.5% (n = 360,000) | P35462 | D3R cells, DiscoveRx beta-arrestin luminescence, antagonist mode; active compounds read low | AID 652054 | max response, negative = inhibition, %; in the data active means max response below about -50%; inconclusive means no clear call, values can overlap the other calls
Target sequence (P35462 whole entry, looked up): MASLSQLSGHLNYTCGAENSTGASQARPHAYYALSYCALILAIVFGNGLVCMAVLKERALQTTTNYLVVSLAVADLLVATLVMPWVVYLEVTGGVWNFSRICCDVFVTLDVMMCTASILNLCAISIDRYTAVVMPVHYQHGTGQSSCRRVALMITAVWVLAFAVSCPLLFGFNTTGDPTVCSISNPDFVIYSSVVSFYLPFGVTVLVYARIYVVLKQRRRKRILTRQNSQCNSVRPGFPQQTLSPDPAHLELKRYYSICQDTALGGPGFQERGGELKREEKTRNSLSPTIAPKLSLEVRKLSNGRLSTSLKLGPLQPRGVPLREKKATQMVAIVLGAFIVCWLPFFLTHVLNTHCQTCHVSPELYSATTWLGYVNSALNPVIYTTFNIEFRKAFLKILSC
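Cells expressing the human receptor were seeded at 1500 cells/well, incubated overnight at 37 degrees C in 5% CO2, then exposed to library compounds with dopamine controls for 90 minutes at 37 degrees C before luminescent detection.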
GLP-1R inv ag: inverse agonists of human GLP-1 receptor; Potency, µM (titrated, usually from 38.3 µM), most hits filed as inhibitors; HEK293 GLP-1R CRE-luciferase, luminescence, 24 h; GLP-1R form is constitutively active; actives 1.6% (n = 410,000); P43220; further: nearly all actives have a fitted effect of over 55% in size
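Constitutively active GLP-1R drives a cAMP-responsive luciferase in stably transfected HEK293 cells; test compounds are added after overnight (12 h) attachment and left 24 hr, and signal loss in luminescence marks inhibition.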
GLP1R ag: agonists of human GLP-1 receptor; P43220; actives 0.007% (n = 380,000); Potency, µM (titrated, usually from 45.6 µM), actives largely listed as activators; HEK293 GLP-1R CRE-luciferase, luminescence, 4-6 h; cells express a hypersensitive GLP-1R form
D3 ag: D3 dopamine receptor (human) agonism; P35462; D3R DiscoveRx beta-arrestin cells, luminescence, 90 min; actives 0.58% (n = 410,000); max activation, %; AID 652048; in the data active means max activation above about 30%
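Agonist-mode cell screen: cells plated at 1500/well and incubated overnight at 37 °C, then exposed to library compounds for 90 min at 37 °C. Detection reagent was added for 30–60 min at room temperature, and luminescence was read.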
Large screens that a line does not name were inactive; ! = a repeat was not active. Unless noted, the call rests on the fitted dose curve; in most records, active means well fitted curve in the direction sought with a large enough effect; inconclusive means small, poorly fitted or top-dose-only effect, or another doubt; inactive means no such curve, though single readings can be large; an effect the other way counts as inactive or inconclusive.

Cc1ccc(CNC(=O)CSc2c3c(nc4cc(Cl)ccc24)CCCC3)o1	DRD3 antagonist -76, GLP-1R inv ag inconclusive
O=C(c1ccc(Br)o1)N1CCN(Cc2ccc3c(c2)OCO3)CC1	DRD3 antagonist -81
Cc1cc(-c2ccc(C)c(S(=O)(=O)NCCC(C)N3CCCCCC3)c2)on1 (centres undefined)	none
CC(C)(C)n1nnnc1C(CCc1ccccc1)N1CCN(C/C=C/c2ccccc2)CC1 (centres undefined)	DRD3 antagonist -90.7, GLP-1R inv ag inconclusive
CCOc1ccccc1OCCOCCOc1ccccc1[N+](=O)[O-]	none
COc1ccc(N2CCN(c3nc(NCCc4ccc(OC)c(OC)c4)nc(OC)n3)CC2)cc1	D3 ag 38
O=C(COc1ccccc1Cl)Nc1nc2c(s1)CCCC2	GLP-1R inv ag inconclusive (no result: DRD3 antagonist, GLP1R ag)
O=[N+]([O-])c1ccccc1NC1CCN(Cc2ccccc2)CC1	DRD3 antagonist inconclusive, GLP-1R inv ag inconclusive
COc1cc(NC(=O)CN2CCCN(S(=O)(=O)c3ccc(F)cc3)CC2)cc(OC)c1	none (no result: DRD3 antagonist, GLP1R ag)
Cc1ccc(CN2C(=O)c3ccccc3Sc3ccc(C(=O)NCCN4CCOCC4)cc32)cc1	DRD3 antagonist inconclusive, GLP-1R inv ag 6.31µM
COc1ccc(C(=O)N2c3ccccc3C(C)(c3ccc(Cl)cc3)CC2(C)C)cc1 (centres undefined)	GLP-1R inv ag inconclusive (no result: DRD3 antagonist, GLP1R ag)
O=C(O)c1ccc(-n2c(-c3ccc(Br)cc3)n[nH]c2=S)cc1	DRD3 antagonist -88.9
CCc1ccc(NC(=O)C2=C(C)C(=O)OC23CCCCC3)cc1	GLP-1R inv ag inconclusive (no result: DRD3 antagonist, GLP1R ag)
COc1ccc(CN2CCCC(C(=O)c3ccc4c(c3)OCO4)C2)c(F)c1 (centres undefined)	DRD3 antagonist -59.3, GLP-1R inv ag inconclusive
CCc1nc2c(OCCC3CCCCC3)cccn2c1N(C=O)Cc1ccc(OC)cc1	DRD3 antagonist -76.7, GLP-1R inv ag inconclusive
Cc1ccnc(NC(c2ccccc2)c2ccc3cccnc3c2O)c1 (centres undefined)	GLP-1R inv ag inconclusive
CCN1CCN(c2cc(C)c3cc(NC(=O)c4cc(OC)c(OC)c(OC)c4)ccc3n2)CC1	none (no result: DRD3 antagonist, GLP1R ag)
Cc1ccc(NC(=O)Cn2c(=O)n(-c3ccccc3)c(=O)c3ccc(C(=O)NCc4ccc5c(c4)OCO5)cc32)c(C)c1	none (no result: DRD3 antagonist)
COc1ccccc1C1CC(c2c(-c3ccccc3)c3cc(Cl)ccc3[nH]c2=O)=NN1S(C)(=O)=O (centres undefined)	GLP-1R inv ag 10µM
CCc1ccc(-c2cc(C)no2)cc1S(=O)(=O)Nc1cc(C)on1	DRD3 antagonist -75
COc1ccc(CCC(C)NC2C3CC4CC(C3)CC2C4)cc1 (centres undefined)	DRD3 antagonist -97
Cc1cc(-c2ccc(C(C)C)c(S(=O)(=O)NCc3ccco3)c2)on1	GLP-1R inv ag inconclusive
CNC(=S)N(Cc1ccc(OC)cc1)C1CC(=O)N(c2ccc(Cl)cc2)C1=O (centres undefined)	GLP-1R inv ag 11.2µM
CSC[C@H]1CN(CCc2ccccc2)C(=O)[C@@H]1CC(=O)Nc1ccc(Br)cc1	GLP-1R inv ag 10µM
COC(=O)c1ccc(NC(=O)CCNS(=O)(=O)c2cccc3nsnc23)cc1	none (no result: DRD3 antagonist)
CN1CCN(C(c2ccccc2)c2ccc(Cl)cc2)CC1 (centres undefined)	DRD3 antagonist -92.1, GLP-1R inv ag inconclusive
O=C1Cc2ccccc2Sc2cc(OCCCN3CCCCC3)ccc21	DRD3 antagonist -53, GLP-1R inv ag inconclusive
CCOc1cccc(C(=O)N(Cc2ccc(N(C)C)cc2)CC2CCCO2)c1 (centres undefined)	none (no result: DRD3 antagonist, GLP1R ag)
CSCCC(NC(=O)c1ccccc1)C(=O)N1CC=C(c2ccccc2)CC1 (centres undefined)	GLP-1R inv ag 10µM
O=C(Cn1c(=O)c2ccccc2n(CC(=O)Nc2ccc(Cl)cc2)c1=O)NCCc1ccccc1	none (no result: DRD3 antagonist, GLP1R ag)
N/C(Cc1cccc2ccccc12)=N\O	D3 ag 30
Cc1cccc(NC(=O)/C(C#N)=C/c2ccco2)c1	none (no result: DRD3 antagonist, GLP1R ag)
Cc1ccc(C(C)C)c(OCC(=O)N/N=C/c2cccn2C)c1	GLP-1R inv ag inconclusive, D3 ag 31
Cc1ccc(CN2C3=NCCCN3c3ccccc32)cc1	GLP-1R inv ag inconclusive
C=C1C(=O)C=C[C@]2(C)C[C@@H]3OC(=O)[C@](C)(O)[C@H]3C[C@@H]12	DRD3 antagonist inconclusive, GLP-1R inv ag inconclusive
Cc1cccc2c1cnn2C(=O)CCC(=O)N1CC(C)CC(C)C1 (centres undefined)	none
CN(C)CCC(Oc1ccccc1OCc1ccccc1)c1ccccc1 (centres undefined)	DRD3 antagonist inconclusive, GLP-1R inv ag inconclusive
C[C@@H]1CN([C@H](C)CO)C(=O)Cc2cc(NS(=O)(=O)c3ccc(F)cc3)ccc2O[C@H]1CN(C)Cc1ccc(C(=O)O)cc1	none
CN(Cc1ccccc1)CC(O)COc1ccc(CNCCCOc2cccnc2)cc1 (centres undefined)	DRD3 antagonist inconclusive, GLP-1R inv ag inconclusive
Cc1ccc(C)c(N2CCN(CCCNC(=O)Cn3cc4c(n3)CCCCC4)CC2)c1	DRD3 antagonist -96, GLP-1R inv ag inconclusive
Cc1cc(Cl)ccc1NC(=O)C1CCN(S(=O)(=O)c2ccc3[nH]c(=O)ccc3c2)CC1	none (no result: DRD3 antagonist)
CC1(C)CC(NC(=O)c2ccc(Cl)c(S(=O)(=O)N(Cc3ccccc3)c3ccccc3)c2)CC(C)(C)N1	GLP-1R inv ag inconclusive
Cn1cc(S(=O)(=O)c2ccccc2)c(=O)c2cc(F)c(N3CCCC3)cc21	none (no result: DRD3 antagonist, GLP1R ag)
CCN(CC)c1ccc(/C=N/N2CCN(Cc3ccc(C)cc3)CC2)c(O)c1	DRD3 antagonist -59.5
CCOC(=O)c1cc(C)n(CC2CCC(C(=O)Nc3ccc(OC)cc3)CC2)c1C (centres undefined)	GLP-1R inv ag inconclusive, D3 ag 30 (no result: DRD3 antagonist, GLP1R ag)
CN1CCC(N(C)S(=O)(=O)c2ccc(NC(=O)COc3cccc(Cl)c3)cc2)CC1	GLP-1R inv ag 2.8µM
OC(C#CCN1CCCC1)(c1ccccc1)c1cccnc1 (centres undefined)	none
Cc1ccc2nc(-c3ccncc3)c(Nc3ccc(C(C)C)cc3)n2c1	none (no result: DRD3 antagonist, GLP1R ag)
COc1ccccc1NC(=O)NCCCN1CCN(c2cccc(Cl)c2)CC1	DRD3 antagonist -108, GLP-1R inv ag inconclusive
COc1ccc2c(c1)c(=O)c(C(=O)c1ccccc1)cn2CC(=O)Nc1ccc2c(c1)OCO2	none (no result: DRD3 antagonist)
COC(=O)c1c(NC(=O)CSc2nnnn2-c2ccccc2)sc2c1CCC(C)C2 (centres undefined)	none
COc1ccc(N/C(=N\c2nc(C)cc(C)n2)NC(C)=O)cc1OC	none
CCOC(=O)N1CCN(C(=O)C[C@@H]2C[C@@]3(C(=O)OC)CCCCC=C3N(Cc3ccc(Cl)cc3Cl)C2=O)CC1	GLP-1R inv ag 11µM
NCCNCCNCCN	D3 ag 36.0!
CC1(C(=O)Nc2ccc(F)cc2F)CCN1C(=O)Cc1ccc(Cl)cc1Cl (centres undefined)	GLP-1R inv ag inconclusive, D3 ag 78
O=C(CSc1cn(CC(=O)N2CCCC2)c2ccccc12)Nc1cc(C(F)(F)F)ccc1Cl	GLP-1R inv ag inconclusive (no result: DRD3 antagonist, GLP1R ag)
CCc1ccc(NC(=O)c2cc3c([nH]c2=O)CC(C)(C)CC3=O)cc1	none (no result: DRD3 antagonist, GLP1R ag)
